# Laboratory results reported in PubChem BioAssay (Tox21).
# Results filed as inconclusive are left out. Where a call stands in place of a potency, no number is given. Active and inactive are the calls of the source. The call rests on the fitted dose curve; in most records, active means well fitted curve in the direction sought with a large enough effect in the repeat runs; inconclusive means weak or mixed curves; inactive means no such curve, though single readings can be large; an effect the other way counts as inactive or inconclusive.
# Experiments:
# [1] = target: Cytochrome P450 2C9 (Homo sapiens) (UniProt P11712); assay: Cytochrome P450 Family 2 Subfamily C Member 9 (CYP2C9) small molecule antagonists: luciferase reporter qHTS assay (AID 1671198); further: potency means the concentration at half of the fitted maximal effect
# Cytochrome P450 2C9 (Homo sapiens), sequence (P11712 whole entry, looked up): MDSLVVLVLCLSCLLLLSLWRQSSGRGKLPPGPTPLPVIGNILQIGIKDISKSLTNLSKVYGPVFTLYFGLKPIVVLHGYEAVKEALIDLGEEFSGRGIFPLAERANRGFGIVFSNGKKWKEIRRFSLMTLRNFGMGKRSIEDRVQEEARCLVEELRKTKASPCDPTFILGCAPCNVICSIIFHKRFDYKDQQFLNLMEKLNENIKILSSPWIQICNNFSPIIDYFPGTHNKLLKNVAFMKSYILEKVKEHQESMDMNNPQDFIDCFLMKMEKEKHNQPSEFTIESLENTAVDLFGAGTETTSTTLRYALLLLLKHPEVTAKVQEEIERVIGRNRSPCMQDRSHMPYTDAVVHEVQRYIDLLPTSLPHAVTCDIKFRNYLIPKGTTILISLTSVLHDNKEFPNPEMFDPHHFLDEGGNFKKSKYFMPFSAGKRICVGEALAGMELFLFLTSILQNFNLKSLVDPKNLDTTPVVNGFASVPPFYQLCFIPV
# Outline: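 P450-Glo proluciferin substrate with CYP2C9 enzyme; 10 min RT preincubation, then NADPH regeneration 1 h at 37C; luciferin detection reagent 20 min RT, luminescence in relative luminescence units.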
# [2] = target: Cytochrome P450 1A2 (Homo sapiens) (UniProt P05177); assay: Cytochrome P450 Family 1 Subfamily A Member 2 (CYP1A2) small molecule antagonists: luciferase reporter qHTS assay (AID 1671199); further: potency means the concentration at half of the fitted maximal effect
# Cytochrome P450 1A2 (Homo sapiens), sequence (P05177 whole entry, looked up): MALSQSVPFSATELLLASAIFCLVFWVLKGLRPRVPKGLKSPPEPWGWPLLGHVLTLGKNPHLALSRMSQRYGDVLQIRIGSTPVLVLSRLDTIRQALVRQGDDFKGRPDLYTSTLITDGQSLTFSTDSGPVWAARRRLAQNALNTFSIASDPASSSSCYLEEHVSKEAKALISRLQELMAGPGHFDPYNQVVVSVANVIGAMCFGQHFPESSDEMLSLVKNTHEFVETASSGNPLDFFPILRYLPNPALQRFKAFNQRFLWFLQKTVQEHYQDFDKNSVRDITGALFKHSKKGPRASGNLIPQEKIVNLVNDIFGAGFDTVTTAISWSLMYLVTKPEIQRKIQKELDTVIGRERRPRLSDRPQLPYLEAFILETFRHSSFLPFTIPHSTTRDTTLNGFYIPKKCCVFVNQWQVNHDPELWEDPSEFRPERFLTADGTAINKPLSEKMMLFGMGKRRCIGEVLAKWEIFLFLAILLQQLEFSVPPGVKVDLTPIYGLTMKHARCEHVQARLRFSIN
# Outline: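 Quantitative high-throughput format using the P450-Glo CYP1A2 system. Reaction initiated by NADPH regeneration solution, 1 h at room temperature, then stopped with detection reagent; luminescence measured 20 min later.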
# [3] = target: Voltage-gated inwardly rectifying potassium channel KCNH2 (Homo sapiens) (UniProt Q12809); assay: Human Ether-a-go-go-Related Gene (hERG) channel small molecule antagonists: fluorescence cell-based qHTS assay (AID 1671200); further: potency means the concentration at half of the fitted maximal effect
# Voltage-gated inwardly rectifying potassium channel KCNH2 (Homo sapiens), sequence (Q12809 whole entry, looked up): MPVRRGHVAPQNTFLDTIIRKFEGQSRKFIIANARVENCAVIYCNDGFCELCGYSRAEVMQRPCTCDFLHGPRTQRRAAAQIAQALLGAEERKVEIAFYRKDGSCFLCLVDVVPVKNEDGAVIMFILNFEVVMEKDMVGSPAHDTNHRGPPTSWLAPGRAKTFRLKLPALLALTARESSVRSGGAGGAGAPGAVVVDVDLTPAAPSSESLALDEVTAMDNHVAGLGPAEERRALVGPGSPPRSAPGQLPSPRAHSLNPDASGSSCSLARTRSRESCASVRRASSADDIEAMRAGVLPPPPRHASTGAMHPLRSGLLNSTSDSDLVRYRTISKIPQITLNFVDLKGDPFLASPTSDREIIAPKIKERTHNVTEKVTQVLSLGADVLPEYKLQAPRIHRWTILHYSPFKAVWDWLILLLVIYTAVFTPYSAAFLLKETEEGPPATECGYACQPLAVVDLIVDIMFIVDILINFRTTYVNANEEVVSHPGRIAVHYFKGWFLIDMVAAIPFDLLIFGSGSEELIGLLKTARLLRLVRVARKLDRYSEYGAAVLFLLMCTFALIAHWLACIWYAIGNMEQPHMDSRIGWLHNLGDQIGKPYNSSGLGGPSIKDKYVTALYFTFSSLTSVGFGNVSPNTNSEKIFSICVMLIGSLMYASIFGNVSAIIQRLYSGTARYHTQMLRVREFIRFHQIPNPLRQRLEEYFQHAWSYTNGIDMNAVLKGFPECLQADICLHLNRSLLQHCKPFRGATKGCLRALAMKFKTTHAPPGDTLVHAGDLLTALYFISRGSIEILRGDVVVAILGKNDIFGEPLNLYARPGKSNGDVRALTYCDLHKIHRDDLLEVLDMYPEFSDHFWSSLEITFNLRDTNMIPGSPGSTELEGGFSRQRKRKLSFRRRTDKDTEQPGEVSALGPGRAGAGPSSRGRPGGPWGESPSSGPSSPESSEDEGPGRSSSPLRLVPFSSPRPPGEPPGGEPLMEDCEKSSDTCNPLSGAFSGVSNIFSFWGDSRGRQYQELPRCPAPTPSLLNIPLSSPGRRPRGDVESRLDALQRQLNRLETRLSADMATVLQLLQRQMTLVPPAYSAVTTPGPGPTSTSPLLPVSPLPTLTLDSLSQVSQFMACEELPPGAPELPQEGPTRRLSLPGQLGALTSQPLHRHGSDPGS
# Outline: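 Quantitative HTS in hERG-U2OS cells: thallium entry through the channel reports activity, read as continuous 480/540 nm fluorescence over 2 min after stimulus addition.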
# [4] = target: Cytochrome P450 3A4 (Homo sapiens) (UniProt P08684); assay: Cytochrome P450 Family 3 Subfamily A Member 4 (CYP3A4) small molecule antagonists: luciferase reporter qHTS assay (AID 1671201); further: series mostly up to about 120 µM
# Cytochrome P450 3A4 (Homo sapiens), sequence (P08684 whole entry, looked up): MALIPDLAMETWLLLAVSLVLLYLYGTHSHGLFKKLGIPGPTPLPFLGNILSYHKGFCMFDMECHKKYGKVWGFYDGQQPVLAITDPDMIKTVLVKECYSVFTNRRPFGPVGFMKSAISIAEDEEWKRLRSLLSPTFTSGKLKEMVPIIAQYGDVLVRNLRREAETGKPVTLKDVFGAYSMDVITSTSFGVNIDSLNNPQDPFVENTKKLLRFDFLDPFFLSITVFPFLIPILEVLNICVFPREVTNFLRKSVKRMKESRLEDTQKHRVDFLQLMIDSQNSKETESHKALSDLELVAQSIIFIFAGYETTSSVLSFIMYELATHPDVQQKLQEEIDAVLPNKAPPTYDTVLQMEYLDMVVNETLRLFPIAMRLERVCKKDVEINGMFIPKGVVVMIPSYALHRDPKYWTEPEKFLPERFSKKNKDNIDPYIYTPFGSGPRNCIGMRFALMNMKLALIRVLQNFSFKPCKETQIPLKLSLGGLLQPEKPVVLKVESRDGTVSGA
# Outline: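 Inhibition of CYP3A4 is measured as loss of light: the enzyme converts a proluciferin substrate to luciferin, detected luminescently. Reaction ran 1 h at room temperature with NADPH regeneration after a 10 min compound preincubation.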
# Further: nearly all actives have a fitted effect of over 50% in size.
Compound,Potency [1],Potency [2],Potency [3],Potency [4]
CCCCCCCCCC(=O)N(C)C,40.5 µM (active),36.1 µM (active),inactive,
CC(CN(C)C)CN1c2ccccc2CCc2ccccc21 (centres undefined),inactive,inactive,15.1 µM (active),
Cc1ccc(N)cc1O,21.8 µM (active),11.1 µM (active),inactive,
CNC(=O)c1cc(Oc2ccc(NC(=O)Nc3ccc(Cl)c(C(F)(F)F)c3)cc2)ccn1,17.4 µM (active),inactive,,
Nc1cc(Cl)c([N+](=O)[O-])cc1O,31.5 µM (active),19.9 µM (active),inactive,
COc1cc(C=C2CCC/C(=C\c3ccc(O)c(OC)c3)C2=O)ccc1O,15.5 µM (active),inactive,inactive,
O=C1NCCN1CCN1CCC(c2cn(-c3ccc(F)cc3)c3ccc(Cl)cc23)CC1,inactive,inactive,,
Cc1occc1SSc1ccoc1C,56.4 µM (active),,,
CCOC(=O)C1=C(C)NC(C)=C(C(=O)OCC)C1c1ccccc1/C=C/C(=O)OC(C)(C)C,1.1 µM (active),,,
COCC(=O)O[C@]1(CCN(C)CCCc2nc3ccccc3[nH]2)CCc2cc(F)ccc2[C@@H]1C(C)C,inactive,inactive,,
C=CC(C)C#N (centres undefined),inactive,inactive,inactive,inactive
CCCCOCC,inactive,inactive,inactive,
CCCCCCCOC(=O)c1ccccc1C(=O)OCCCCCCC,17.8 µM (active),15.9 µM (active),inactive,
O=C(O)CCn1c2c(c3ccccc31)C[C@H](NS(=O)(=O)c1ccc(F)cc1)CC2,17.4 µM (active),inactive,inactive,
C[n+]1c2cc(N)ccc2cc2ccc(N)cc21 (tested in a mixture with another compound),inactive,2.19 µM (active),inactive,
